The structures appear in SMILES notation. Inconclusive results are not listed. Active and inactive are the calls of the source. Unless noted, calls come from the whole dose curve; as a rule, active = well fitted curve in the direction sought with a large enough effect in the repeat runs; inconclusive = weak or mixed curves; inactive = no such curve, though single readings can be large; an effect the other way counts as inactive or inconclusive.

Consider ten compounds from PubChem BioAssay (Tox21).

Assay [1] in a line: qHTS assay to identify aromatase inhibitors - cell viability counter screen (AID 743084;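 note: cells stimulated with testosterone during compound exposure; nearly all actives have a fitted effect of over 55% in size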). (In general: qHTS replaces the single test concentration by a dilution series.)
Assay [2] deals with Aryl hydrocarbon receptor (Homo sapiens) (UniProt P35869). The assay can be described thus: qHTS assay to identify small molecule that activate the aryl hydrocarbon receptor (AhR) signaling pathway (AID 743085).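 For activation: HG2L7.5c1 human HepG2 liver cells with stably integrated DRE-driven firefly reporter; series mostly up to about 70 µM.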 Note: nearly all actives have a fitted effect of over 15% in size. Note: potency is the fitted concentration of half-maximal effect. The method, boiled down:
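Reporter assay in engineered HepG2 line HG2L7.5c1, whose plasmid carries twenty dioxin responsive elements upstream of firefly luciferase. Treatment lasted 24 h at 37C; ONE-Glo luminescence gauged induction.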

The nature of assay [3]: qHTS assay to identify small molecule that activate the aryl hydrocarbon receptor (AhR) signaling pathway - cell viability counter screen (AID 743086).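 Note: HepG2 liver cells carrying the AhR DRE luciferase reporter; series mostly up to about 70 µM; nearly all actives have a fitted effect of over 45% in size.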 The method, boiled down:
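HepG2-AhR-luc (HG2L7.5c1) cells, 4000/well, were preincubated 5 h at 37C, exposed to compound in qHTS format for 24 hr at 37C, then given CellTiter-Fluor for 30 min; viability was read as fluorescence in the reporter wells.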

Assay [4] in a line: qHTS assay for small molecule agonists of the antioxidant response element (ARE) signaling pathway - cell viability counter screen (AID 743203; calls by dose curve; note: nearly all actives have a fitted effect of over 55% in size; note: potency is the fitted concentration of half-maximal effect). Put shortly: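 Compounds in DMSO were pinned onto ARE-bla HepG2 cells plated 5 hrs earlier at 2,000 cells/well. Sixteen hours later at 37C/5% CO2, CellTiter-Glo was added and luminescence measured after 30 min at room temperature.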

A short description of assay [5]: qHTS assay for small molecule activators of the heat shock response signaling pathway - cell viability counter screen (AID 743209). Note: nearly all actives have a fitted effect of over 50% in size. The method, boiled down:
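Counter screen for cytotoxicity in HeLa HSE-bla reporter cells. Treatment was 5 h at 37 C; viability was detected by luminescent ATP assay (CellTiter-Glo) in the same wells as the beta-lactamase read.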

Assay [6] deals with Peroxisome proliferator-activated receptor delta (Homo sapiens) (UniProt Q03181). The assay is described as follows: qHTS assay to identify small molecule agonists of the peroxisome proliferator-activated receptor delta (PPARd) signaling pathway (AID 743212; calls by dose curve). Put shortly:
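GeneBLAzer PPARd UAS-bla HEK293H cells (beta-lactamase reporter under UAS control), plated and rested 5 h at 37 C, then exposed to compounds in DMSO at 37 C; LiveBLAzer B/G FRET substrate added, 2 h room temperature, fluorescence read.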

The nature of assay [7]: qHTS assay to identify small molecule antagonists of the peroxisome proliferator-activated receptor delta (PPARd) signaling pathway - cell viability counter screen (AID 743213). Note: nearly all actives have a fitted effect of over 50% in size. The method, boiled down:
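In this counter screen, HEK293H cells carrying a UAS-beta-lactamase reporter are co-treated with test compounds and 300 nM L165041 (final) for 17 h at 37 C; cell viability is quantified by CellTiter-Glo luminescence.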

Assay [8] concerns the target Peroxisome proliferator-activated receptor delta (Homo sapiens) (UniProt Q03181). The assay is described as follows: qHTS assay to identify small molecule antagonists of the peroxisome proliferator-activated receptor delta (PPARd) signaling pathway (AID 743215; active = well fitted inhibition curve with a large enough effect in the signal ratio in the repeat runs, not every such curve was filed as active; the % refers to the signal ratio;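 note: cells stimulated with agonist L165041 at 300 nM final during compound exposure; series mostly up to about 62 µM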). The method, boiled down: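 With L165041 present at 300 nM final, compounds were incubated 17 h at 37 C on PPARd UAS-bla HEK293H cells. A FRET-based beta-lactamase substrate was then applied for 2 h at room temperature and fluorescence intensity recorded.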

The nature of assay [9]: qHTS assay to identify small molecule agonists of the farnesoid-X-receptor (FXR) signaling pathway - cell viability counter screen (AID 743218). Note: nearly all actives have a fitted effect of over 45% in size. The method, boiled down: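 After 16 h at 37 C with test compounds, FXR-bla HEK 293T cells were given LiveBLAzer B/G substrate for 2 h at RT and then CellTiter-Glo; luminescence was taken after 30 min.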
For assay [10], the target named is Bile acid receptor (Homo sapiens) (UniProt Q96RI1). The assay can be described thus: qHTS assay to identify small molecule agonists of the farnesoid-X-receptor (FXR) signaling pathway (AID 743220; active = well fitted activation curve with a large enough effect in the signal ratio in the repeat runs, not every such curve was filed as active; the % refers to the signal ratio). The method, boiled down: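 Beta-lactamase reporter under UAS control in GeneBLAzer FXR HEK 293T cells (5000/well) measured with LiveBLAzer FRET substrate after 2 h at room temperature. Compound exposure lasted 16 h at 37C.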

A short description of assay [11]: qHTS assay to identify small molecule antagonists of the farnesoid-X-receptor (FXR) signaling pathway - cell viability counter screen (AID 743221; active = well fitted cell-killing curve with a large enough effect in the repeat runs, not every such curve was filed as active; note: nearly all actives have a fitted effect of over 50% in size). Put shortly:
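CellTiter-Glo, 30 min RT, luminescence; same wells as the LiveBLAzer FRET read. Cells: FXR-UAS-bla HEK 293T. Treatment: compound with chenodeoxycholic acid 50 uM final, 16 h at 37 C.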

In assay [12] the target is Vitamin D3 receptor (Homo sapiens) (UniProt P11473). The assay is described as follows: qHTS assay to identify small molecule agonists of the vitamin D receptor (VDR) signaling pathway (AID 743222; calls by dose curve). Put shortly:
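VDR-bla cells were seeded, left 4 h, treated with compounds in DMSO for 16 h, incubated 2 h at RT with B/G FRET substrate, and read for fluorescence.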

Assay [13] shares this target. The assay can be described thus: qHTS assay to identify small molecule antagonists of the vitamin D receptor (VDR) signaling pathway (AID 743223; active = well fitted inhibition curve with a large enough effect in the signal ratio in the repeat runs, not every such curve was filed as active; the % refers to the signal ratio). The method, boiled down: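 After VDR-bla cells are plated and left 4 h at 37C, DMSO-dissolved compounds and 3 nM (final) calcitriol agonist are added. Incubation continues 16 h at 37C; FRET beta-lactamase substrate then develops 2 h at room temperature.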

Assay [14] addresses Peroxisome proliferator-activated receptor gamma (Homo sapiens) (UniProt P37231). The assay can be described thus: qHTS assay to identify small molecule agonists of the peroxisome proliferator-activated receptor gamma (PPARg) signaling pathway (AID 743094; active = well fitted activation curve with a large enough effect in the signal ratio in the repeat runs, not every such curve was filed as active; the % refers to the signal ratio). The method, boiled down:
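Following 5 h plating at 37C, PPARg-bla HEK293H cells receive compound or DMSO for 17 h; fluorescence intensity is recorded after LiveBLAzer B/G loading for 1 h at room temperature.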

Assay [15] shares this target. The assay is described as follows: qHTS assay to identify small molecule antagonists of the peroxisome proliferator-activated receptor gamma (PPARg) signaling pathway (AID 743191; calls by dose curve; note: nearly all actives have a fitted effect of over 30% in size; note: potency is the fitted concentration of half-maximal effect). Put shortly:
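GeneBLAzer PPARg UAS-bla HEK293H cells carrying a UAS-driven beta-lactamase reporter were plated at 3000 cells/well, preincubated 5 h at 37C, then given compound for 17 h at 37C; LiveBLAzer B/G FRET substrate was read after 1 h at room temperature.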

Assay [16] can be described thus: qHTS assay for small molecule agonists of the antioxidant response element (ARE) signaling pathway (AID 743202; active = well fitted activation curve with a large enough effect in the signal ratio in the repeat runs, not every such curve was filed as active; the % refers to the signal ratio). The method, boiled down:
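Read-out: LiveBLAzer B/G FRET substrate fluorescence after 2 h at room temperature, following 16 h compound treatment at 37 C of HepG2 cells carrying an ARE-driven beta-lactamase reporter.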

A short description of assay [17]: qHTS assay for small molecule activators of the heat shock response signaling pathway (AID 743210; active = well fitted activation curve with a large enough effect in the signal ratio in the repeat runs, with a control signal flat, not every such curve was filed as active; the % refers to the signal ratio; note: series mostly up to about 63 µM). The method, boiled down:
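HSE-bla HeLa cells (beta-lactamase reporter under heat shock response elements) were exposed to compounds for 5 h at 37 C, then loaded with LiveBLAzer B/G FRET substrate for 2.5 h at room temperature before fluorescence reading.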

Assay [18] can be described thus: qHTS assay to identify small molecule antagonists of the peroxisome proliferator-activated receptor gamma (PPARg) signaling pathway - cell viability counter screen (AID 743194). Note: nearly all actives have a fitted effect of over 55% in size. Conditions: Potency: co-treated with 50 nM rosiglitazone. Put shortly:
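PPARg-UAS-bla HEK293H cells were plated, rested 5 h at 37 C, then treated with compounds plus rosiglitazone (50 nM final) for 17 h at 37 C; viability was then read by CellTiter-Glo luminescence after 30 min at room temperature.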

Assay [19] addresses Bile acid receptor (Homo sapiens) (UniProt Q96RI1). The assay can be described thus: qHTS assay to identify small molecule antagonists of the farnesoid-X-receptor (FXR) signaling pathway (AID 743217; active = well fitted inhibition curve with a large enough effect in the signal ratio in the repeat runs, not every such curve was filed as active; the % refers to the signal ratio). Put shortly: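 In this cell-based antagonist screen, inhibition of CDCA-driven (50 uM final) UAS-beta-lactamase expression in HEK 293T cells was measured by FRET fluorescence following 16 h compound exposure at 37 °C.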

A short description of assay [20]: qHTS assay to identify small molecule agonists of the peroxisome proliferator-activated receptor delta (PPARd) signaling pathway - cell viability counter screen (AID 743211). Note: nearly all actives have a fitted effect of over 55% in size. Put shortly: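 Multiplexed format: after the 2 h room-temperature LiveBLAzer B/G FRET step, CellTiter-Glo was added to the same wells. Luminescence after 30 min gave cell viability; compound exposure was 17 h at 37C.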

Chain of Aryl hydrocarbon receptor (Homo sapiens) (P35869 whole entry, looked up): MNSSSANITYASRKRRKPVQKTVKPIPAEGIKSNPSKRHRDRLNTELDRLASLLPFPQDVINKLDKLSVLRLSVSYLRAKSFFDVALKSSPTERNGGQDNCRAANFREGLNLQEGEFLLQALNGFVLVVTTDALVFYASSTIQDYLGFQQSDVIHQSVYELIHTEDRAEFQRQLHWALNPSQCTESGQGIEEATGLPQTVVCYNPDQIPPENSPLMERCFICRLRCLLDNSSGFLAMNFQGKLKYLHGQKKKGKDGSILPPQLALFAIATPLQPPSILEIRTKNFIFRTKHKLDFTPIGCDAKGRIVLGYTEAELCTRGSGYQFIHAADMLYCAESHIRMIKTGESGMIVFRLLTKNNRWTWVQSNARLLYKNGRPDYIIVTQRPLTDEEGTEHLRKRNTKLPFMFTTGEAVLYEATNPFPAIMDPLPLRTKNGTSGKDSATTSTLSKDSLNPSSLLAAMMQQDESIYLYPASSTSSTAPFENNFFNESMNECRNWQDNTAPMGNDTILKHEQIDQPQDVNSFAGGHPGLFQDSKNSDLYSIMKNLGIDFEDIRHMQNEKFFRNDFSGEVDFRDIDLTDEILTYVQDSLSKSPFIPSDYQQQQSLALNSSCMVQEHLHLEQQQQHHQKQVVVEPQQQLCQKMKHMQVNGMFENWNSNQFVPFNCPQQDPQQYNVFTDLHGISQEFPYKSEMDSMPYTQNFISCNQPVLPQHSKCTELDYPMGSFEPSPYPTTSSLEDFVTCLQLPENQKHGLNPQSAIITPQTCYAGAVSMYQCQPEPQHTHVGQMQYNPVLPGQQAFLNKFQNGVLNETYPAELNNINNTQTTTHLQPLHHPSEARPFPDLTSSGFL
Chain of Peroxisome proliferator-activated receptor delta (Homo sapiens) (Q03181 whole entry, looked up): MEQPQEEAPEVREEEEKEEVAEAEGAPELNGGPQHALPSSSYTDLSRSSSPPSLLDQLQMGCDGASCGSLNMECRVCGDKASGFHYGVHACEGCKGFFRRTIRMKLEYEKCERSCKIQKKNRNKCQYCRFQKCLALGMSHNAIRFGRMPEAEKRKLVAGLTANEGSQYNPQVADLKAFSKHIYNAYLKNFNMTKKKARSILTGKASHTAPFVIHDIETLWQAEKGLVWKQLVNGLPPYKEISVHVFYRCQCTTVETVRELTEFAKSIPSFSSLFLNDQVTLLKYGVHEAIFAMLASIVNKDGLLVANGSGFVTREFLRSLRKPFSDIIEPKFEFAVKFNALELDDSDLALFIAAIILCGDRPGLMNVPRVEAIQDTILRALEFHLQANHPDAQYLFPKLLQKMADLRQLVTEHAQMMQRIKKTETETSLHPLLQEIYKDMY
Chain of Vitamin D3 receptor (Homo sapiens) (P11473 whole entry, looked up): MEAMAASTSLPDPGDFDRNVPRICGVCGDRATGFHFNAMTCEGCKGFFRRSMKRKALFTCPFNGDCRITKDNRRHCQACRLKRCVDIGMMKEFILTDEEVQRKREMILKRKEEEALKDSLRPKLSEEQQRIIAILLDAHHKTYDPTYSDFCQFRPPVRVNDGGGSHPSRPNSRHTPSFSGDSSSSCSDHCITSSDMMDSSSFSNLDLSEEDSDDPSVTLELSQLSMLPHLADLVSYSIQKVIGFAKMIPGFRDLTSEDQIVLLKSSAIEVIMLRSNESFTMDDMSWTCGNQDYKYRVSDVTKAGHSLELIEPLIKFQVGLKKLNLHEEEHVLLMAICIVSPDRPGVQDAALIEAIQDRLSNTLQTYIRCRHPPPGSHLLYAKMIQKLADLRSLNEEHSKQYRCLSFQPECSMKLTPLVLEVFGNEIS
Chain of Peroxisome proliferator-activated receptor gamma (Homo sapiens) (P37231 whole entry, looked up): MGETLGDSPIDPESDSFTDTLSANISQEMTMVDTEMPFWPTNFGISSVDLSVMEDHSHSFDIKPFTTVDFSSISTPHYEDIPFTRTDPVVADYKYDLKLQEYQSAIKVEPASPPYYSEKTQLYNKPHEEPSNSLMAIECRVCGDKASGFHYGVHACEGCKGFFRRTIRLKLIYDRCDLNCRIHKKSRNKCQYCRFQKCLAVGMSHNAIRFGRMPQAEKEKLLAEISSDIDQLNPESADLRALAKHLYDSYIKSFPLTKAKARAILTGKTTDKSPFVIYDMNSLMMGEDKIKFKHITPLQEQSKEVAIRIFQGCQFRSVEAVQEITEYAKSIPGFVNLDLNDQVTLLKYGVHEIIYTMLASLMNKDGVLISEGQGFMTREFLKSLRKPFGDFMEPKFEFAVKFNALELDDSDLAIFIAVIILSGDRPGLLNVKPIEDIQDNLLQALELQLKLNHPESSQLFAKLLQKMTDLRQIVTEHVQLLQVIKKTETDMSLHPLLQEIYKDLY
Chain of Bile acid receptor (Homo sapiens) (Q96RI1 whole entry, looked up): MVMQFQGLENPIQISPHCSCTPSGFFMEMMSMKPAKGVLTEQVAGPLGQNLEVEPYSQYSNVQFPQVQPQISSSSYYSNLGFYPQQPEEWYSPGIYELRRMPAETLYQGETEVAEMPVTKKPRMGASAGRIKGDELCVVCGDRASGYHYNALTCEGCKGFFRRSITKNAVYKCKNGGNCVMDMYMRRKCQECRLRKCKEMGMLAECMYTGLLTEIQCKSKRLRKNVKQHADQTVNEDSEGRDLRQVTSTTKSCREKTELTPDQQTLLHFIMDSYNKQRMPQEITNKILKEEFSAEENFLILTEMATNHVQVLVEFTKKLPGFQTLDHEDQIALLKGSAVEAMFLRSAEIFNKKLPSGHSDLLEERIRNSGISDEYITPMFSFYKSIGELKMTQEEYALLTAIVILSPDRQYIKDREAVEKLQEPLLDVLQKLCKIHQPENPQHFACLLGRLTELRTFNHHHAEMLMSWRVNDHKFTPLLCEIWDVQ

As to `OC(c1ccc(Cl)cc1)(c1ccc(Cl)cc1)c1cccnc1`, the Potency entry in assay [1], in assay [2], in assay [3], in [5], in assay [7] and in [8] was “inactive” throughout. The Potency result in assay [9] and in assay [11] was “inactive” throughout. Besides, the Potency in [4] is 61.1 µM (active). Also, the outcome in assay [6], in assay [10], in assay [12] and in [13] was inactive.

`CCOP(=S)(OCC)Oc1cc(Cl)c(Br)cc1Cl`: the Potency result in [1], in [14], in assay [15], in assay [16], in assay [4] and in assay [5] was “inactive” throughout. For the same compound, the Potency result in assay [9] and in assay [11] was “inactive” each time. The Potency in assay [2] was 9.69 µM (active). In addition, the call in assay [17], in [6], in assay [10] and in [13] was inactive.

For the compound `CCOP(=S)(Oc1ccc([N+](=O)[O-])cc1)c1ccccc1` (stereo not given), the Potency result in assay [1], in assay [3], in [18], in [4], in assay [5] and in assay [7] was “inactive” throughout. Moreover, the Potency entry in assay [11] is “inactive”. In addition, the outcome in assay [6] and in [13] was inactive.

For `CCCCCC[N+](=O)[O-]`, the Potency entry in assay [1], in [2], in assay [4], in assay [5], in assay [7] and in assay [19] was “inactive” each time. In addition, the Potency entry in assay [9] and in assay [11] was “inactive” in each case. The compound was classed as inactive in assay [17], in assay [10] and in assay [12].

As for `NNC(=O)c1cccnc1`, the Potency result in assay [1], in assay [3], in assay [14], in assay [15], in assay [18] and in [16] was “inactive” in each case. Moreover, the Potency result in assay [4], in assay [5], in assay [20], in assay [7], in assay [8] and in assay [19] was “inactive” in each case. In addition, the Potency entry in [11] is “inactive”. Also, the outcome in [17], in assay [6], in assay [10], in [12] and in [13] was inactive.

As for `OCCCBr`, the Potency entry in [1], in assay [3], in assay [14], in assay [18], in assay [20] and in [9] was “inactive” in each case. Moreover, in [17], the compound was classed as inactive.

With `Cc1ccccc1C(=O)Nc1cccc(OC(C)C)c1`, the Potency entry in assay [1], in [3], in [14], in [4], in [5] and in assay [7] was “inactive” each time. In addition, the Potency entry in [8] and in assay [11] was “inactive” in each case. For the same compound, the Potency in [15] was 49 µM (active). For the same compound, the compound was classed as inactive in assay [17] and in assay [6].

`Clc1cccc2ccccc12`: the Potency entry in assay [1], in [2], in [18], in assay [16], in assay [4] and in assay [5] was “inactive” each time. Moreover, the Potency result in assay [20], in assay [7], in assay [8], in assay [9] and in assay [11] was “inactive” throughout. Besides, the outcome in [17], in [6] and in assay [12] was inactive.

With `Oc1ccc(Cl)c(Cl)c1Cl`, the Potency result in [1], in [3], in assay [14], in [18], in assay [4] and in assay [5] was “inactive” in each case. Moreover, the Potency entry in assay [20], in [7], in [8], in [9] and in [11] was “inactive” each time. Further, the compound was called inactive in assay [17], in assay [6], in assay [10] and in assay [13].

`C=CCN1CC[C@]23c4c5ccc(O)c4O[C@H]2C(=O)CC[C@@]3(O)[C@H]1C5`: the Potency result in [1], in [2], in [18], in assay [16], in assay [4] and in assay [5] was “inactive” each time. The Potency entry in [20], in assay [7], in assay [19], in assay [9] and in assay [11] was “inactive” throughout. The outcome in [17], in [10] and in assay [12] was inactive.
